Reference: PubChem BioAssay (Tox21)
Records with an inconclusive call do not appear. Entries that show only a call come without a potency. Active and inactive are the calls of the source. Calls follow the shape of the dose curve; as a rule, active = well fitted activation curve with a large enough effect in the signal ratio in the repeat runs (not every such curve was filed as active); inconclusive = weak or mixed curves; inactive = flat fitted curve, though single readings scatter; the % refers to the signal ratio.

Test: qHTS assay to identify small molecule agonists of the TGF-beta/Smad signaling pathway (AID 1346859)
Settings: SBE-bla HEK293T, TGF-beta/Smad beta-lactamase reporter, 5 h; series mostly up to 76.8 µM
Excerpt: U.S. Tox21 Program National Center for Advancing Translational Sciences [NCATS] NIH Chemical Genomics Center [NCGC] U.S. Environmental Protection Agency [EPA] National Institutes of Environmental Health Sciences [NIEHS] National Toxicology Program [NTP] U.S. Food and Drug Administration [FDA] Tox21 Assay Overview: Transforming growth factor beta (TGF-beta) superfamily consists of a large number of structurally related dimeric proteins that act as hormones or local mediators in regulating a wide range of biological functions. This superfamily includes TGF-betas themselves, the bone morphogenetic proteins (BMPs) and the activins. These ligands induce oligomerization of serine/threonine receptor kinases and phosphorylate the cytoplasmic signaling molecules of Smad protein family. CellSensor SBE-bla HEK 293T cell line (Life Technologies, Carlsbad, CA), responsive to TGF-beta was used to screen Tox21 10K compound library for identification of agonists/antagonists of the Smad signaling pathway. This cell line contains a beta-lactamase reporter gene under control of the Smad binding element (SBE) stably integrated into HEK 293T cells.
Tox21 Assay Protocol Summary: SBE-bla HEK 293T cells were dispensed at 4,000/well in 6 uL of assay medium into black wall/clear-bottom 1536-well plates using a Multidrop Combi (ThermoFisher Scientific, Waltham, MA) dispenser. After the assay plates were incubated at 37 C and 5% CO2 for an overnight, 23 nL of compounds dissolved in DMSO, positive controls or DMSO only was transferred to the assay plate by a Pintool station (Kalypsys, San Diego, CA). The assay plates were incubated at 37 C and 5% CO2 for 5 hr. One uL of LiveBLAzer B/G FRET substrate (Life Technologies) was added using a Flying Reagent Dispenser (Aurora Discovery, San Diego, CA) and the plates were incubated at room temperature for 2 hr. Fluorescence intensity (405 nm excitation, 460 nm and 530 nm emissions) was measured using an Envision plate reader (PerkinElmer, Shelton, CT).

Structure (SMILES) | Potency | activation
O=C(NCC1CN(c2ccc(N3CCOCC3=O)cc2)C(=O)O1)c1ccc(Cl)s1 (stereo not given) | inactive | –
COc1ccc(-c2nc3ccc(C4=NNC(=O)CC4C)cc3[nH]2)cc1 (stereo not given) | inactive | –
O=C(O)c1ccccc1Cl | inactive | –
O=C(Nc1ccc(S(=O)(=O)N2CCOCC2)cc1)c1cc(Cl)ccc1NS(=O)(=O)c1ccc(Cl)s1 | inactive | –
CCCCCCCC#N | inactive | –
O=C(O)C1(C(=O)O)CCC1.[NH2-].[NH2-].[Pt+2] | inactive | –
CCn1cc(C(=O)O)c(=O)c2cnc(N3CCNCC3)nc21 | inactive | –
CC1(c2ccccc2)OC(C(=O)O)=CC1=O (stereo not given) | inactive | –
CCCCCC[C@@H](O)C/C=C\CCCCCCCC(=O)OC | inactive | –
COc1cccc(N(C)C(=S)Oc2ccc3c(c2)CCCC3)n1 | inactive | –
CCN(CC)c1ccc(C(=C2C=CC(=[N+](CC)CC)C=C2)c2cc(S(=O)(=O)O)ccc2S(=O)(=O)[O-])cc1 | inactive | –
O[C@@H](COc1cccc2ncccc12)CN1CCN(C2c3ccccc3[C@@H]3[C@H](c4ccccc42)C3(F)F)CC1 (stereo not given in full) | inactive | –
O=C(OCCCCCCOC(=O)c1ccccc1)c1ccccc1 | inactive | –
NC(=O)C(c1ccccc1)(c1ccccc1)[C@@H]1CCN(CCc2ccc3c(c2)CCO3)C1 | inactive | –
CC(=O)[O][Al] | inactive | –
CC(C)(C)OCC1CO1 (stereo not given) | inactive | –
COc1ccc(C(=O)N2CCN(CC(=O)N3CCOCC3)CC2)cc1 | inactive | –
O=C1C(O)=C(O)C(=O)C(O)=C1O | inactive | –
C=CC1CC2C=CC1C2 (stereo not given) | inactive | –
CCOc1ccc(N=Nc2ccc(/C=C/c3ccc(N=Nc4ccc(OCC)cc4)cc3S(=O)(=O)O)c(S(=O)(=O)O)c2)cc1 | inactive | –

Structure (SMILES) | Potency | activation
COCC(C)OC(C)=O (stereo not given) | inactive | –
Clc1ccc(Cn2c(CN3CCCC3)nc3ccccc32)cc1 | inactive | –
CC1=CC=C(C(C)C)CC1 | inactive | –
O=C1CCC(=O)O1 | inactive | –
CCCCCCCCCCCCN1CCCCCC1=O | inactive | –
CCOC(=O)Cc1cccc2ccccc12 | inactive | –
C[Si](C)(CCCN)O[Si](C)(C)CCCN | inactive | –
CC(C)Nc1ccc(NC(C)C)c2c1C(=O)c1ccccc1C2=O | inactive | –
NS(=O)(=O)c1ccc(N2CCCCS2(=O)=O)cc1 | inactive | –
N=c1ccn2c(n1)O[C@H]1[C@H](O)[C@@H](CO)O[C@H]12 | inactive | –
C[C@@H](c1ncncc1F)C(O)(Cn1cncn1)c1ccc(F)cc1F (stereo not given in full) | inactive | –
CNCCCN1c2ccccc2CCc2ccccc21 | inactive | –
C/C=C/C(=O)CC | – | 4.38% [at 15.8 µM] (inactive)
O=C(CS)Nc1ccccc1 | inactive | –
Cc1cccc(Nc2ccccc2)c1 | inactive | –
c1cc(CCCc2ccncc2)ccn1 | inactive | –
COc1ccc(C(=O)c2ccc(OC)cc2O)c(O)c1 | inactive | –
CCN(CC)CCNC(=O)c1cc(Br)c(N)cc1OC | inactive | –
O=C(O)CC(=O)C(=O)O | inactive | –
CC(C)(C)Cl | inactive | –
